Screening data (PubChem)
Compounds with a hit are over-represented: about 3.4% of the library has one in this group of screens.
GPR151 activ = human GPR151 activation. Q8TDV0. PathHunter beta-arrestin GPR151 cells, luminescence. activation, % at 11.2 µM. 650,000 tested, 1% active; in the data active = activation above about 4.9%;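 note: 0% = median of compound wells and 100% = cells with positive control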
FBW7 act = activators of human E3 ligase FBW7; Q969H0; AID 1259310; 650,000 tested, 0.13% active; AlphaScreen FBW7–phospho-cyclin E peptide binding, activator screen; normalized activity (activation), % at 26.1 µM; in the data active = normalized activity above about 1.9%;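 note: purified mutant Fbw7 with reduced substrate affinity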
TEAD-YAP block = TEAD-YAP interaction inhibition | 640,000 tested, 1.4% active | AID 1259422 | HEK-TIYL cells, TEAD-Gal4/YAP UAS-luciferase luminescence | inhibition, % at 9.12 µM; in the data active = inhibition above about 32%;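 note: 0% = median of test compound wells and 100% = reference inhibitor wells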
MITF primary = human MITF inhibition, primary screen. AID 1259374. O75030. 650,000 tested, 0.91% active. inhibition, % at 2.6 µM. AlphaScreen MITF homodimerization, bead proximity signal; in the data active = inhibition above about 50%;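 note: 0% = vehicle wells with protein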
Target sequence (O75030 whole entry, looked up): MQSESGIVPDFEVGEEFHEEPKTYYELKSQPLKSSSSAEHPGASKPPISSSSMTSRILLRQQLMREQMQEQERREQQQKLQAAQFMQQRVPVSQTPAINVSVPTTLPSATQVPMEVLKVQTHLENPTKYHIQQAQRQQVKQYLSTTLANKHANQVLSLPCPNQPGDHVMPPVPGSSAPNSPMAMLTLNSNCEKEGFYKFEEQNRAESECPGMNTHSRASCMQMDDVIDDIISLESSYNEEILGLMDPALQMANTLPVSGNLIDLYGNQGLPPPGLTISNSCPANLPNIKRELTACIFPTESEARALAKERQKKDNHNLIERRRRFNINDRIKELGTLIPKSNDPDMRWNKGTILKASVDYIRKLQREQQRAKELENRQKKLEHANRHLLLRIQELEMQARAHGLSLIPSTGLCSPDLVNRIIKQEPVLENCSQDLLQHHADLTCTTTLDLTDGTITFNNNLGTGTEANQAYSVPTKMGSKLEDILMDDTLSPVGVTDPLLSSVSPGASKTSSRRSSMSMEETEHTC
MITF confirm = human MITF inhibition, confirmation; AlphaScreen MITF homodimerization, biotin/His-MITF beads; inhibition, % at 2.6 µM; 4,700 tested, 16% active; AID 1259372; shares compounds with MITF primary;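 active = inhibition above a cutoff derived from the DMSO control wells, cut at about 28% in these data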;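 note: 0% = MITF dimer wells with DMSO only; inhibitors lower the bead chemiluminescence by keeping MITF from dimerizing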
AS interf DR = AlphaScreen optical interference, dose response counter-screen; shares compounds with MITF primary; AlphaScreen optical interference counterscreen, cell-free; IC50, µM; 480 tested, 6% active; call rule not given here
AS interf ctr = optically interferes with AlphaScreen signal | shares compounds with MITF primary | LysRS AlphaScreen counterscreen, signal interference, triplicate | inhibition, % at 2.6 µM | 4,700 tested, 7.6% active | AID 1259376;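 active = inhibition above a cutoff derived from the DMSO control wells, cut at about 30% in these data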
* hit, by the source's call; nt = not tested or not shown; ! = not active in a repeat.

SMILES	GPR151 activ	FBW7 act	TEAD-YAP block	MITF primary	MITF confirm	AS interf ctr	others
CC[C@@H]1NC(=O)[C@@H]2C[C@H](NC(=O)Oc3ccc(Cl)cc3)CN2C1=O	0	0	-6	-5	nt	nt
COc1ccc(C(=O)N2CCN(Cc3cccc4ccccc34)CC2)cc1	3	0	7	59*	6	-4
O=C(NCCc1ccc(O)cc1)c1cccc(-c2cccs2)c1	1	0	4	52*	41*	4	AS interf DR=>6.3
Cc1cc(NC(=O)C2CCN(C(=O)c3ccc(-n4cccc4)cc3)CC2)no1	0	0	-5	51*	47*	10	AS interf DR=>6.5
CC1CCC(N2CCN(Cc3cccc([N+](=O)[O-])c3)CC2)CC1 (configuration not stated)	0	0	-6	60*	2	0
CN(C)c1ccc(/C=C(/C#N)c2ccc(C#N)cc2)cc1	4	1	-60	7	nt	nt
O=C(O)c1ccc(NC2OC(CO)C(O)C2O)cc1 (configuration not stated)	-2	0	3	66*	57*	7	AS interf DR=>5.6
c1cc(CN2CCN(C3CCCC3)CC2)ccn1	-1	1	4	79*	7	14
CC1CCN(CC(=O)Nc2ccccc2N2CCOCC2)CC1	-1	0	5	69*	1	17
COc1ccc(C(=O)N2CCN(Cc3c[nH]c4ccccc34)CC2)cc1	0	0	16	76*	-12	-6
Oc1ccc(CNc2ccccc2Br)c2cccnc12	0	0	6	71*	42*	87*
CCCOc1ccc(S(=O)(=O)NCC2(c3cccs3)CC2)cc1C	1	0	3	-17	nt	nt
CCCNC(=O)c1ccnc(Nc2ccc(-n3ccnc3)cc2)c1	0	0	6	7	nt	nt
O=C(NC1CCCCC1)C(NCCO)c1ccc(F)cc1 (configuration not stated)	-1	0	2	20	nt	nt
CN1CCN(CCS(=O)(=O)OCC(F)(F)F)CC1	1	0	4	84*	10	14
CC(C)NCCOc1ccc(Cl)cc1Br	-2	0	-7	2	nt	nt
COCCN(C1CCN(CCc2ccc(Cl)cc2)CC1)S(=O)(=O)c1cccs1	0	0	9	63*	1	8
C/C(=N\Nc1ccc(S(=O)(=O)O)cc1)c1ccc([N+](=O)[O-])o1	0	0	-2	60*	40*	2	AS interf DR=>6.5
CC(NC(=O)CCc1nnc(CCC2CCCCC2)o1)c1ccncn1 (configuration not stated)	0	0	-7	74*	-1	9
CN(C)CCn1nnnc1SCC1=C(C(=O)O)N2C(=O)[C@@H](NC(=O)Cc3csc(N)n3)[C@H]2SC1	-2	0	3	68*!	87*	25	AS interf DR=4.9*
O=[N+]([O-])c1ccc(C(Nc2nccs2)c2ccc3cccnc3c2O)cc1 (configuration not stated)	-1	-2	27	18	nt	nt
CC(=O)Nc1ccc(S(=O)(=O)N2CCN(CC3CC4C=CC3C4)CC2)cc1 (configuration not stated)	0	0	-3	51*	-11	-3
Nc1ncnc(N(c2ccccc2)C2CCCCC2)c1[N+](=O)[O-]	1	0	-5	16	nt	nt
CSc1ccc(/C=C2\N=C(c3ccc(Cl)cc3Cl)OC2=O)cc1	1	0	10	3	nt	nt
COC(=O)CCc1cc2c(C)cc(=O)oc2cc1OCc1ccc(C)cc1	0	0	-9	78*	38*	-72	AS interf DR=>6.5
SMILES	GPR151 activ	FBW7 act	TEAD-YAP block	MITF primary	MITF confirm	AS interf ctr	others
COc1ccc(S(=O)(=O)N2CCC(N3CCC(C)CC3)CC2)cc1	-1	0	2	55*	34*	0	AS interf DR=>6.5
O=C1CCCN1C(=O)CN1CCOCC1	0	0	-9	53*	3	6
O=C(NCCc1ccc(O)cc1)c1ccnc(-c2cccs2)c1	1	0	7	51*	51*	0	AS interf DR=>6.8
O=C(CCCn1c(=S)[nH]c2ccccc2c1=O)N1CCOCC1	1	0	1	114*	1	0
O=S(=O)(c1ccc2ccccc2c1)N1CCN(Cc2ccccc2F)CC1	0	0	1	54*	11	16
Cc1cc(OC(=O)c2cccc([N+](=O)[O-])c2)ccc1N1C(=O)CCC1=O	0	0	-2	70*	3	9
Fc1ccc(C(CCCN2CCN3CCCC3C2)c2ccc(F)cc2)cc1 (configuration not stated)	1	0	-1	-4	nt	nt
O=C(O)c1cc(-c2ccco2)nc2ccccc12	4	0	11	55*	57*	18	AS interf DR=>7.6
Cc1sc2ncnc(NCc3ccc(Cl)cc3)c2c1C	1	0	-3	-4	nt	nt
COc1cc(OC)c(CN2CCCC(O)C2)cc1Br (configuration not stated)	-1	2	5	54*	33*	-4	AS interf DR=>6.5
Cc1nnc(C)c2c(C)n(C(C)c3ccccc3)c(C)c12 (configuration not stated)	-1	0	-27	-5	nt	nt
CCN1CCN(CCCOc2ccc(Cl)cc2Br)CC1	2	0	-15	68*	14	20
O=C(Nc1ccc(N2CCOCC2)cc1)c1ccnc(Nc2ncccn2)c1	4	0	-7	59*	84*	-11	AS interf DR=>7.1
CC1CCC(C(C)C)C2=C1C(c1ccc([N+](=O)[O-])cc1)C(C(N)=O)C(=O)N2 (configuration not stated)	1	0	2	7	nt	nt
CCOc1ccc(CN2CCN(C(=O)c3cccc(F)c3)CC2)cc1	1	0	19	55*	11	19
CC(=O)C1=C(O)C(=O)N(c2nc3ccccc3s2)C1c1ccccc1F (configuration not stated)	1	0	-77	15	nt	nt
CCN1CCN(CCCOc2cc(C)c(Cl)cc2C)CC1	-1	0	2	64*	3	11
COc1ccccc1C(=O)NCC(=O)Nc1ccc(F)c(F)c1F	-1	0	6	-2	nt	nt
Clc1ccc(-c2cnc3ccc(NCCc4ccccn4)nn23)cc1	1	1	29	18	nt	nt
O=C(Nc1c2c(nn1-c1cccc(Cl)c1)CS(=O)C2)C12CC3CC(CC(C3)C1)C2 (configuration not stated)	-1	0	6	4	nt	nt
COc1ccc(C(=O)CSc2ncn[nH]2)cc1C	0	0	-15	69*	7	15
Cc1ccc(NCc2ccc(O)c3ncccc23)cc1	-1	-2	2	53*	105*	100*
COC(=O)COc1ccc(/C=C2\Oc3cc(OC)ccc3C2=O)cc1OC	0	0	-1	-10	nt	nt
CCc1ccc(CN2CCc3nnc(CNC(=O)C4CCC(=O)N4)n3CC2)cc1 (configuration not stated)	0	0	-11	-3	nt	nt
COc1ccc(Br)cc1CN1CCN(C(=O)c2cccs2)CC1	0	0	1	64*	-8	-6
O=P(O)(O)C(O)(CCNC(=S)Nc1ccccc1)P(=O)(O)O	-1	0	4	85*	67*	6	AS interf DR=>6.8
O=C(NC(=S)Nc1ccc(N2CCCCC2)cc1)c1ccccc1Cl	2	0	-21	4	nt	nt
O=S(=O)(Nc1ccc2c(c1)CCC2)c1ccc(-n2cnnn2)cc1	1	0	4	0	nt	nt
COc1ccc(S(=O)(=O)N2CCN(Cc3ccncc3)CC2)cc1	-1	0	-3	69*	-2	0
O=C1CC(c2ccccc2)c2c(ccc3ccccc23)N1 (configuration not stated)	1	0	9	13	nt	nt
